For 20 compounds, Potency results are on record in PubChem BioAssay AID1461 (National Center for Advancing Translational Sciences (NCATS), 2008).

Screen size: about 220,000 compounds; about 2,300 (1%) were called active. About 6% were inconclusive and are not listed. The call rests on the fitted dose curve; in most records, active means well fitted inhibition curve with a large enough effect; inconclusive means small, poorly fitted or top-dose-only effect, or effect the other way; inactive means no such curve, though single readings can be large or run the other way. Shown is part of a subset that was picked to be rich in actives. A call without a number means that no potency is given here.
Potency means the concentration at half of the fitted maximal effect.

This assay deals with Neuropeptide S receptor (Homo sapiens) (UniProt Q6W5P4). Put plainly: qHTS Assay for Antagonists of the Neuropeptide S Receptor: cAMP Signal Transduction. Further: nearly all actives have a fitted effect of over 50% in size. The note with it: CHO-NPSR cells, cAMP TR-FRET, antagonist mode; series mostly up to 38.3 µM. From the text: NIH Chemical Genomics Center [NCGC] NIH Molecular Libraries Probe Production centers Network [MLPCN] MLPCN Grant: X01-DA026210-01 Assay Submitter (PI): Heilig, Markus Alexander NCGC Assay Overview: Neuropeptide S receptor (NPSR), previously known as GPR154, is a recently de-orphanized G protein coupled receptor. Its endogenous ligand is the 20 amino acids peptide Neuropeptide S (NPS). […] NPS and its receptor are found in various tissues. Specifically they are highly expressed in brain areas that have been implicated in modulation of arousal, stress and anxiety. Central administration of NPS in mice produces an unusual profile of activity by inducing wakefulness and arousal, while at the same time suppressing anxiety. Therefore, NPSR may represent a novel drug target for the treatment of sleep and anxiety disorders. To identify NPSR antagonists, we developed a cell-based cAMP assay. NPS can stimulate the production of cAMP in Chinese hamster ovary cells stably expressing NPS receptor. This change in intracellular cAMP level can be detected by a homogeneous LANCE cAMP assay based on the TR-FRET (time resolved fluorescence resonance energy transfer) between a europium-labeled cAMP tracer complex and a cAMP-specific antibody labeled with Alexa Fluor 647. The europium-labeled cAMP tracer complex is formed by the tight interaction between Biotin-cAMP (b-cAMP) and streptavidin labeled with Europium-W8044 chelate (Eu-SA). Light pulse at 320 nm excites the europium of the cAMP tracer and the energy emitted is transferred to the Alexa molecule bound to the cAMP antibody, generating a TR-FRET signal at 665 nm. Residual energy from the europium will produce a light at 620 nm. The native unlabeled cAMP from cell lysates competes with the europium-cAMP tracer for antibody binding and reversely reduces the emission signal of Alexa by interrupting FRET between the two labeled molecules. Both emission signals from the FRET donor (620 nm) and the acceptor (665 nm) can be detected by a plate reader in the TRF mode. Expression of result in fluorescence ratio (665 nm/620 nm) helps to normalize differences due to cell density and reagent dispensing. This assay was successfully optimized to a 1536-well plate format.
Neuropeptide S receptor (Homo sapiens), sequence (Q6W5P4 whole entry, looked up): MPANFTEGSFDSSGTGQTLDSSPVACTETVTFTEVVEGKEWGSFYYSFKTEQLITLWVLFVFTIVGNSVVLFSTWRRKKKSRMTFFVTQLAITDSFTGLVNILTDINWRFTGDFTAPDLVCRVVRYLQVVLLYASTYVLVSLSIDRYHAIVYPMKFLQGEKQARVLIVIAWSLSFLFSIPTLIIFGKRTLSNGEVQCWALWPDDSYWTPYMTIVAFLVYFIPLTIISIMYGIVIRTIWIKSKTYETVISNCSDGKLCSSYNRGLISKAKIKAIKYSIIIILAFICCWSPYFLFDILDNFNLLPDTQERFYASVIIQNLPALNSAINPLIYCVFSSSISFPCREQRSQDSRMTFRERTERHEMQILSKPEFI
NCGC Assay Protocol Summary: A Chinese hamster ovary (CHO) cell line stably expressing the NPS receptor (CHO-NPSR) was obtained from Dr. Heilig lab at NIAAA and maintained in F-12 Kaighn's media (Invitrogen, Carlsbad, CA, 21127) supplemented with 10 % FBS, 100 units/ml penicillin, 100 ug/ml streptomycin and 250 ug/ml geneticin at 37C, 5% CO2 in a humidified atmosphere. Before the assay, aliquots of cells were frozen and stored at -135C. The assay was performed in 1536-well format. Data are reported for both the ratio of the two emission wavelengths, and also for the component 'donor' channel, Em2=620. Data were normalized to the controls for basal activity (DMSO only) and 100% inhibition (No NPS control). IC50 values were determined from concentration-response data modeled with the standard Hill equation. NPS 1536-well assay protocol: (1) Fresh or frozen CHO-NPSR cells were suspended in F-12 Kaighn's media supplemented with 10 % FBS, 100 units/ml penicillin and 100 ug/ml streptomycin. Cells were plated at 4 ul/well (1200 cells) to white, tissue culture treated 1536-well plates, and then cultured at 37C, 5 % CO2 for 16 to 30 hours. (2) Add 23 nl/well of compound in DMSO solution. The final titration for each compound was between 0.6 nM and 46 uM. (3) Add 1 ul of stimulation reagent (1X HBSS buffer, 5 mM HEPES, 0.1% BSA, 500 uM RO-201724 (Sigma-Aldrich, B8279), 1.5% Alexa 647-labeled anti-cAMP antibody (from Perkin Elmer), 100 nM NPS) (4) Incubation at 37C, 5 % CO2 for 60 min. (5) Add 1 ul/well detection reagent. Detection reagent was prepared by adding biotin labeled cAMP (4%), streptavidin labeled with Europium-W8044 chelate (1.33%) and TritonX-100 (1%) to detection buffer. […]
With `CC(=O)Oc1ccccc1C(=O)Nc1ncc([N+](=O)[O-])s1`, the Potency is 3.16 µM (active).
Next, `CN(C)CC1CCCCC1=O` (stereo not given): “inactive”; `COc1ccc(-n2c(O)c(C(C)=Nc3ccc4c(c3)CCC4)c(=O)[nH]c2=O)cc1`: “inactive”; `CNC(=O)Nc1ccc(C(O)(C(=O)OC)C(F)(F)F)cc1` (stereo not given): “inactive”.
With `CCOc1cccc(=NC2CCCCC2)c2c(C)[nH]c(C)c12`, the Potency is 6.31 µM (active).
Next, `CC1=C2C(=O)C3C(CC=C4CC(OC5OC(O)C(O)C(O)C5CO)CCC43C)C2CCC12OC1CC(C)CNC1C2C` (stereo not given): “inactive”; `Cc1cccc(N2C(=O)NC(=O)/C(=C\c3cnn(-c4ccccc4)c3)C2=O)c1`: 10 µM (active); `CCN1CC2C3CCC(C)(O3)C2C1` (stereo not given): “inactive”.
For the compound `COc1cccc(N2C(=O)NC(=O)/C(=C\c3ccc([N+](=O)[O-])s3)C2=O)c1`, the Potency result is “inactive”.
Consider `O=C1NC(=O)N(c2ccc(F)cc2)C(=O)/C1=C/c1ccc2c(c1)CCCN2Cc1ccccc1`, for which the Potency result is “inactive”.
Regarding `CCCCCCCCCCCCn1ccc(=N)cc1`, the Potency was 6.31 µM (active).
Next, `COc1cccc(CN2CCCC(C(=O)c3ccccc3SC)C2)c1O` (stereo not given): “inactive”.
With `O=c1[nH]c(=O)n(-c2ccc(F)cc2)c(O)c1C=NCCN1CCCCC1`, the Potency entry was “inactive”.
Next, `Fc1ccc(C2N3CCCN23)cc1` (stereo not given): “inactive”; `CCC(C)n1c(O)c(/C=N/Nc2nc3c(c(=O)n(C)c(=O)n3C)n2C)c(=O)[nH]c1=S` (stereo not given): “inactive”.
For `CC(=O)Cc1ccc(OC(C)C)cc1`, the Potency result is “inactive”.
Take `O=c1[nH]c(CN2CC=C(c3ccccc3)CC2)nc2scc(-c3cccs3)c12`: the Potency entry is “inactive”.
Next, `O=C1CC(=O)N(Cc2ccccc2)C(=O)N1CCCCCCN1C(=O)CC(=O)N(Cc2ccccc2)C1=O`: “inactive”.
For `CC1C2Cn3c(nc4ccccc43)C1N(C)O2` (stereo not given), the Potency result is “inactive”.
For `C/C=C/CC1(CC)C(=O)NC(=S)NC1=O`, the Potency entry was “inactive”.
